Results on 62 compounds are retold here after ChEMBL document CHEMBL3988442, “University of Dundee, Small-Polar-MMV Screening Library” (2021).

Out of some 48,000 compounds screened, about 13,000 (27%) showed an effect of 50% or more. Some of the results follow.

The test system of the assay is Wolbachia pipientis. The assay is described as follows: Anti-Wolbachia Cell-Based Screen. It is filed as functional. Set-up: scale not given: in the data most compounds retested in dose-response had high values. Particulars: 5 µM.
In the case of `Cc1ccnn1CC(=O)N1CCCN(C2Cc3ccccc3C2)CC1`, the “Percent Effect” value is recorded as -5.068%.

Take `N#Cc1ccc(Cl)cc1N1CCC(OC2CCOCC2)CC1`: the “Percent Effect” value was 1.592%.

In the case of `CC(O)CCn1ccc2[nH]c(=O)c(C#N)cc2c1=O` (configuration not stated), the “Percent Effect” value is reported as -44.58%.

On to `CC(=O)c1ccc(CN2C[C@@H](CN3CCC(O)CC3)[C@@H](CO)C2)cc1`, for which the “Percent Effect” value is recorded as -12.65%.

As for `CCN(Cc1ccncc1)c1cc(C2CCCNC2)nc(C)n1` (configuration not stated), the “Percent Effect” value is 103.1%.

On to `O=C(NCc1ccc(-n2cncn2)nc1)c1ccc2c(c1)CCO2`, for which the “Percent Effect” value is reported as 2.792%.

`Cn1c2ncccc2c(=O)n1CC(=O)Nc1ccc(F)c(F)c1`: the “Percent Effect” value is reported as 107.1%.

For `CC(=O)N1CCN(C[C@H]2CC[C@@H](Cc3ccc4c(c3)OCO4)O2)CC1`, the “Percent Effect” value is given as 6.248%.

On to `Cn1cccc1CN1CCC2(CC1)CCN(C(=O)c1cnccn1)CC2.O=C(O)C(F)(F)F`, for which the “Percent Effect” value is recorded as 3.989%.

For `CNC(=O)[C@H]1C[C@@H]2CN(S(=O)(=O)c3ccccc3)C[C@@H]2N1C.O=C(O)C(F)(F)F`, the “Percent Effect” value stood at -12.02%.

As to `CC(O)CN1CCN(C(=O)c2cn(-c3ccccc3Cl)nn2)CC1` (configuration not stated), the “Percent Effect” value is on record as 5.18%.

Turning to `COc1nc2ccn(CCc3scnc3C)c(=O)c2cc1C#N`, the “Percent Effect” value is -7.908%.

With `CCN(C)C1COC2(CCN(C(=O)c3ccc4[nH]ccc4c3)CC2)C1` (configuration not stated), the “Percent Effect” value was -14.16%.

`COc1ccccc1CN(CCCn1ccnc1)CC1CCOC1.O=C(O)CC(O)(CC(=O)O)C(=O)O` (configuration not stated): the “Percent Effect” value came to 173.3%.

Consider `O=C(CCNS(=O)(=O)c1ccccc1)N1CCOC(c2ccccc2)C1` (configuration not stated), for which the “Percent Effect” value worked out at 1.988%.

With `O=S1(=O)COCCN1Cc1ccc(F)c(F)c1`, the “Percent Effect” value was determined as 115.2%.

For the compound `Cc1ccc(N2CCN(C(=O)COc3ncccn3)CC2)nn1`, the “Percent Effect” value is on record as -4.899%.

As to `c1ccc2oc(N3CCC(c4nncn4C4CC4)CC3)nc2c1`, the “Percent Effect” value was -9.735%.

On to `CCS(=O)(=O)NCCNC(C)(C)c1nc(C)cs1`, for which the “Percent Effect” value is on record as -9.016%.

Regarding `O=C(O)C(F)(F)F.O=S(=O)(c1cccs1)N1CC[C@H]2[C@H]1CCN2CC1CC1`, the “Percent Effect” value was -12.79%.

As for `CN(C)CCN1CC(C(=O)N2CCC(c3cc(=O)[nH]cn3)CC2)CC1=O` (configuration not stated), the “Percent Effect” value turned out to be 11.42%.

On to `CC(C)n1c2ccccc2c2c1cc(C(=O)N(C)C)n2C(=O)N(C)C`, for which the “Percent Effect” value is reported as 90.72%.

As for `Cc1nc(CN2CCC3(CCCO3)CCC2=O)no1` (configuration not stated), the “Percent Effect” value was 31.71%.

For `COc1c(CNC2CCc3ccccc32)c(C)nn1C` (configuration not stated), the “Percent Effect” value is 132.3%.

Regarding `Cc1cc(=O)n(CC(=O)Nc2ccc(Cl)cc2)nc1C`, the “Percent Effect” value was -24.72%.

As for `COc1ncccc1C(Cc1ccsc1)NC(=O)Cn1cccnc1=O` (configuration not stated), the “Percent Effect” value amounted to 115.2%.

As to `CN(C)C(=O)N1CCC(c2nc3ccc(N4CCCC4)cn3n2)CC1.O=C(O)C(F)(F)F`, the “Percent Effect” value came out at -5.461%.

On to `CCn1nc(C)cc1S(=O)(=O)N1CCC2(CC(=O)NC2=O)C1` (configuration not stated), for which the “Percent Effect” value was -2.488%.

Take `NCC1Cc2cc(-c3cnccn3)cc(Cl)c2O1` (configuration not stated): the “Percent Effect” value is 3.613%.

Consider `CCN1CC(C(=O)NC(C)(C)CC(C)(C)C)CC1=O` (configuration not stated), for which the “Percent Effect” value was 2.297%.

Take `O=C(c1cnc(-c2ccccn2)s1)N1CCCC1Cn1cccn1` (configuration not stated): the “Percent Effect” value stood at 117.3%.

For the compound `O=C(NC[C@H]1OC[C@@H]2CCN(Cc3ccco3)C[C@@H]21)c1ccnnc1.O=C(O)C(F)(F)F`, the “Percent Effect” value is given as 121%.

As to `CCN1CC2(CCN(C(=O)C(C)Oc3cccc(Cl)c3)CC2)OC1=O` (configuration not stated), the “Percent Effect” value is listed as -19.97%.

`CC(C)NC(=O)CN1CCC2(CC1)OCCO2`: the “Percent Effect” value is on record as -0.8474%.

Consider `CC(C)NC(=O)[C@@H]1CN(Cc2nccs2)C[C@H]2OCC[C@H]21`, for which the “Percent Effect” value amounted to -53.61%.

For the compound `Cc1cncc(C(=O)N[C@@H]2CC[C@@H](N3CCOCC3)[C@@H]2O)c1`, the “Percent Effect” value was 120%.

As for `CCNC(=O)NC(=O)CN(CC(C)O)c1ccccc1` (configuration not stated), the “Percent Effect” value is -6.081%.

With `CC(C)(C)C(O)CN1CCN(CC(=O)NC(C2CC2)C2CC2)CC1` (configuration not stated), the “Percent Effect” value was 12.33%.

As to `Cc1cccc(CN2CCC(NCC3CNc4cc(C)nn4C3)CC2)c1` (configuration not stated), the “Percent Effect” value was 17.46%.

On to `COC(=O)N1CCN(CCCc2nnnn2-c2ccccc2)CC1`, for which the “Percent Effect” value was -41.56%.

Regarding `Cc1ccoc1C(=O)N1C[C@@H]2COC[C@]2(COCc2cccnc2)C1.O=C(O)C(F)(F)F`, the “Percent Effect” value was -8.448%.

Turning to `CC1CN(CCC(=O)NCCc2cccnc2)Cc2ccccc2O1` (configuration not stated), the “Percent Effect” value is 11.18%.

As for `COc1ccc(N2CCN(Cc3nc(CSC)no3)C(C)C2=O)cc1` (configuration not stated), the “Percent Effect” value is reported as 106.8%.

For the compound `O=C(C1CCCc2[nH]ncc21)N1CCCCCC1` (configuration not stated), the “Percent Effect” value is 7.18%.

With `COCCc1noc(-c2cn(Cc3ccc(OC)cc3)nn2)n1`, the “Percent Effect” value turned out to be 3.926%.

Take `COc1ccccc1OC1CCN(C(=O)c2c[nH]c(=O)[nH]c2=O)CC1`: the “Percent Effect” value is on record as -1.274%.

Take `Cc1n[nH]c(C)c1CNc1ccc(-c2nc(C3CC3)no2)cn1`: the “Percent Effect” value was 9.439%.

For the compound `Cc1ccc(-c2c(-c3ccccc3)ncn2CCCN2CCOCC2)o1`, the “Percent Effect” value is -10.17%.

On to `COc1cc(CNc2cnn(CC(F)F)c2)ccc1O`, for which the “Percent Effect” value stood at 77.84%.

`O=C1NC2(CCN(CCc3ccccc3)CC2)CC1c1ccccc1` (configuration not stated): the “Percent Effect” value stood at -3.919%.

Consider `COc1ccccc1OCC(=O)N1C[C@@H]2CN(C)CCO[C@@H]2C1.O=C(O)C(F)(F)F`, for which the “Percent Effect” value was found to be -10.13%.

Regarding `CCc1nc(N)nc(N2CCCC3(CCN(C)CC3)CC2)c1C`, the “Percent Effect” value is 62.58%.

On to `CN(C)C(=O)[C@H]1C[C@H]2OCC[C@H]2N(Cc2ccc3c(c2)OCO3)C1.O=C(O)C(F)(F)F`, for which the “Percent Effect” value was found to be 0.2139%.

For the compound `CNCC(=O)N1CCCC1c1n[nH]cc1-c1ccccc1F.Cl` (configuration not stated), the “Percent Effect” value stood at 165.9%.

Consider `COc1cccc(CNC(=O)CCC2=Nc3ccccc3S(=O)(=O)N2)c1`, for which the “Percent Effect” value came out at 114.6%.

As for `COc1ccc2c(=O)n(CC3CCCCN3C)ccc2c1OC` (configuration not stated), the “Percent Effect” value is reported as -25.61%.

In the case of `Cc1ccc(-c2n[nH]cc2CNCC2CCc3nnc(C)n3C2)cc1` (configuration not stated), the “Percent Effect” value is -17.97%.

With `CC(C)C1CN(c2nccc(N)n2)CCC(=O)N1Cc1ccc(F)cc1` (configuration not stated), the “Percent Effect” value is recorded as 6.607%.

For `C1CC(CN2C[C@H]3CC[C@@H]2CN(Cc2nnc(C4CC4)o2)C3)C1`, the “Percent Effect” value is reported as 1.497%.

Turning to `CC1=N[C@@]2(CC[C@@H]3CN(C(=O)NCC(C)C)C[C@@H]32)C(=O)N1CC(C)C`, the “Percent Effect” value is reported as 8.203%.

On to `Cc1cc(C2CCC2)nc(N(C)Cc2ncccc2C)n1`, for which the “Percent Effect” value was 22.22%.

As for `N#Cc1cc(N2CCC(CS(N)(=O)=O)CC2)c2ccccc2n1`, the “Percent Effect” value is on record as 3.151%.
